What was measured:
Details in all cases: concentration: 1 μM, replicates: in singlicate; n = 1
[1] = tested on: JAK1(JH2domain-pseudokinase)
[2] = tested on: JAK2(JH1domain-catalytic)
[3] = tested on: JAK3(JH1domain-catalytic)
JNK1 = tested on: T1, JNK1
T1 construct: gene MAPK8

JNK2 = tested on: T2, JNK2
T2 construct: gene MAPK9

JNK3 = tested on: T3, JNK3
T3 construct: gene MAPK10

KIT-autoinhibited = tested on: KIT-autoinhibited
KIT = tested on: KIT
LATS1 = tested on: LATS1
LATS2 = tested on: LATS2
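Also: KINOMEscan kinase panel screen.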

| Structure (SMILES) | %Inh [1] [%] | %Inh [2] [%] | %Inh [3] [%] | %Inh (JNK1) [%] | %Inh (JNK2) [%] | %Inh (JNK3) [%] | %Inh (KIT-autoinhibited) [%] | %Inh (KIT) [%] | %Inh (LATS1) [%] | %Inh (LATS2) [%] |
| --- | --- | --- | --- | --- | --- | --- | --- | --- | --- | --- |
| Fc1cc(Cl)ccc1Nc1ccnc2cc(-c3ccc(CN4CCOCC4)o3)ccc12 [GW560109] | 0 | 35 | 0 | 29 | 23 | 15 | 22 | 100 | 0 | 0 |
| CCn1cnc2c(NCc3ccccc3)ncnc21 [SKF-96418] | 24 | 40 | 5 | 11 | 0 | 0 | 9 | 0 | 0 | 0 |
| CC(C)c1nc(-c2cccc(NS(=O)(=O)c3c(F)cccc3F)c2)c(-c2ccnc(Nc3ccc(N4CCOCC4)nc3)n2)s1.Cl [GSK1723980] | 44 | 36 | 92.3 | 23 | 31 | 7 | 0 | 99.9 | 4 | 0 |
| Cc1ccc(Nc2ccnc(Nc3ccc(C)c(F)c3)n2)cc1O.Cl [GW582868] | 62 | 48 | 0 | 31 | 16 | 12 | 3 | 93.8 | 0 | 0 |
| CN(c1ccc(F)c(NC(=O)c2cccc(OC(C)(C)C#N)c2Cl)c1)c1ccc2nc(NC(=O)C3CC3)sc2n1 | 3 | 0 | 0 | 11 | 0 | 20 | 6 | 99.8 | 0 | 35 |
| Cc1ccc(NC(=O)c2ccc(Cl)c(Cl)c2)cc1-c1ccc(C(=O)Nc2ccncc2)cc1 [GSK1398460] | 0 | 0 | 0 | 11 | 4 | 0 | 9 | 100 | 0 | 3 |
| Nc1ncc(-c2cn[nH]c2)c2scc(-c3ccc4c(c3)CCN4C(=O)Cc3ccccc3)c12 [GSK2593067] | 0 | 43 | 0 | 13 | 12 | 2 | 12 | 100 | 0 | 55 |
| COc1ccc(NC(=O)c2ccoc2)cc1-c1ccc(C(=O)NCC2CC2)cc1 [GW810437] | 0 | 47 | 0 | 23 | 23 | 11 | 17 | 0 | 12 | 0 |
| CCNC(=O)/C=C/c1n[nH]c2cc(Sc3ccccc3C(=O)NC)ccc12 | 0 | 0 | 18 | 15 | 4 | 0 | 95 | 100 | 17 | 22 |

— article PMC5540273 (PLoS ONE, 2017)
